# Measured values as given in the supplement of paper PMC10646978.
# ± gives the standard deviation.
# What was measured:
# Conditions in all cases: modulator concentration 10 µM
# [1] = system: RAW-Dual (murine macrophage reporter line); assay: NF-kB reporter (SEAP) activity fold change vs agonist alone; higher = enhanced NF-kB activity
# Summary of the method: (§1)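 Compound reached 10 μM final in each well by pin transfer, onto RAW-Dual murine macrophage reporter cells seeded at 50 000 per well in 384-well plates. After 1 hour at 37 °C, the cells were stimulated overnight with a PRR agonist. SEAP in the supernatant was read with QUANTI-Blue at 620 nm absorbance for NF-κB, and Lucia luciferase was read with QUANTI-Luc luminescence for IRF. Each signal was turned into fold change against the mean agonist-only control on the same plate, and two replicate plates were averaged with propagated errors.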
# [2] = system: RAW-Dual (murine macrophage reporter line); assay: IRF reporter (Lucia luciferase) activity fold change vs agonist alone; higher = enhanced IRF activity
# Summary of the method: as §1
# [3] = system: RAW-Dual (murine macrophage reporter line); assay: viability score (confluency relative to resting cells, overnight) (fraction); higher = more viable, active = viable (0.7 or more)
# Summary of the method: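 In 384-well plates, RAW-Dual macrophages received compound at a final 10 μM overnight. Two confluency masks were then made with IncuCyte software from IncuCyte images of all imaged wells. The viability score is defined as confluency relative to resting cells. Passing the cutoff required both masks to lie above 70% of resting cells.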
# [4] = agonist: CpG ODN 1826 0.5 ug/mL
Structure (SMILES),"NF-kB reporter [1, 4]",NF-kB reporter ([1]; agonist: LPS 0.1 ug/mL),NF-kB reporter ([1]; agonist: MPLA […]),IRF reporter ([2]; agonist: 3'3'-cGAMP 10 ug/mL),IRF reporter ([2]; agonist: LPS 0.1 ug/mL),IRF reporter ([2]; agonist: MPLA […]),viability score [3]
CCn1c2ccccc2c2cc(CNCCc3ccccc3)ccc21,0.476 ± 0.041,0.534 ± 0.035,0.977 ± 0.068,0.438 ± 0.067,0.605 ± 0.043,2.43 ± 0.32,0.0405 (inactive)
CCC(O)=C(C#N)c1nc2ccccc2n1C,1.12 ± 0.12,0.938 ± 0.061,1.18 ± 0.064,0.792 ± 0.033,1.02 ± 0.07,1.37 ± 0.15,0.995 (active)
CS(=O)(=O)C1CC2CCC(C1)N2C(=O)c1cccc(Oc2ccc(F)cc2)c1 (configuration not stated),1.07 ± 0.09,1.13 ± 0.097,1.06 ± 0.15,0.94 ± 0.048,1.2 ± 0.085,1.33 ± 0.17,0.99 (active)
NC(=O)NO,1.31 ± 0.18,1.21 ± 0.29,0.96 ± 0.057,0.905 ± 0.028,1.44 ± 0.26,1.09 ± 0.084,1 (active)
CCOC(=O)C(CCCOc1c(C)cc(Cl)cc1C)C(=O)OCC,0.961 ± 0.078,0.909 ± 0.069,1.08 ± 0.086,0.985 ± 0.04,0.95 ± 0.045,1.22 ± 0.17,0.997 (active)
Cl.OC(CCN1CCCC1)(c1ccccc1)C1CCCCC1 (configuration not stated),0.822 ± 0.28,1.13 ± 0.061,1.12 ± 0.088,0.625 ± 0.025,1.07 ± 0.14,1.18 ± 0.26,0.976 (active)
CN(C)CCOC(c1ccc(Cl)cc1)c1ccccn1.O=C(O)/C=C\C(=O)O (configuration not stated),0.87 ± 0.12,1.14 ± 0.19,0.954 ± 0.073,0.752 ± 0.03,1.36 ± 0.27,1.15 ± 0.12,1 (active)
O=C(NCC#CCN1CCc2ccccc2C1)c1cccc(Br)c1,0.87 ± 0.043,1.12 ± 0.095,0.94 ± 0.057,1.01 ± 0.057,1.14 ± 0.069,1.26 ± 0.12,1.01 (active)
CSCCC(NC(C)=O)C(=O)NC1CCN(c2nc(C)nc3c2CCCC3)CC1 (configuration not stated),0.836 ± 0.061,1.06 ± 0.086,0.896 ± 0.048,0.957 ± 0.073,1.29 ± 0.18,1.17 ± 0.16,0.999 (active)
CN(C)C=C1C(=O)N(c2nc3ccccc3s2)N=C1CSc1ccc(Cl)cc1,0.945 ± 0.078,1.02 ± 0.067,0.916 ± 0.058,0.843 ± 0.029,1.42 ± 0.12,1.15 ± 0.073,1.01 (active)
Cc1cccc(CCC(=O)N2CCCC(Oc3ccnc(C)n3)C2)c1 (configuration not stated),1.02 ± 0.09,1.14 ± 0.11,1.06 ± 0.15,0.731 ± 0.057,1.19 ± 0.085,1.16 ± 0.24,0.963 (active)
O=C(Nc1cc(C(F)(F)F)cc(C(F)(F)F)c1)c1ccco1,0.816 ± 0.11,1.07 ± 0.061,1.02 ± 0.072,0.715 ± 0.019,1.07 ± 0.23,0.89 ± 0.15,1.01 (active)
CC(=O)c1cccc(NC(=O)CSc2nnc3c4ccccc4n(C)c3n2)c1,0.817 ± 0.063,0.835 ± 0.069,0.994 ± 0.091,0.904 ± 0.042,1.27 ± 0.11,1.41 ± 0.21,1.01 (active)
CS(=O)(=O)O.O=C(NC1CCN(CCCCC2(C(=O)NCC(F)(F)F)c3ccccc3-c3ccccc32)CC1)c1ccccc1-c1ccc(C(F)(F)F)cc1,0.0785 ± 0.0033,0.0479 ± 0.004,0.118 ± 0.0076,0.0799 ± 0.0056,0.0322 ± 0.0052,0.0401 ± 0.0064,0.258 (inactive)
CC(C)OC(=O)c1c(NC(=O)C2CC=CCC2C(=O)O)sc2c1CCCC2 (configuration not stated),0.92 ± 0.12,0.999 ± 0.056,0.901 ± 0.054,0.965 ± 0.024,1.29 ± 0.18,1.14 ± 0.28,1.01 (active)
COc1ccc(-c2noc(-c3ccc(=O)n(Cc4ncc(C)c(OC)c4C)c3)n2)cc1F,0.91 ± 0.058,0.944 ± 0.083,1.06 ± 0.073,0.961 ± 0.044,1.17 ± 0.24,1.31 ± 0.51,0.956 (active)
c1ccc(CSc2nnc(-c3ccncc3)o2)cc1,1.08 ± 0.075,1.18 ± 0.073,1.44 ± 0.13,0.379 ± 0.017,0.65 ± 0.056,0.501 ± 0.068,0.988 (active)
CCCCCn1c(=O)[nH]c2cc(C(=O)N3CCN(C(=O)OCC)CC3)ccc2c1=O,1.12 ± 0.065,1.09 ± 0.068,1.02 ± 0.069,1.01 ± 0.035,1.45 ± 0.11,1.24 ± 0.14,0.974 (active)
CN1[C@@H]2CC[C@H]1C[C@@H](OC(c1ccccc1)c1ccccc1)C2.CS(=O)(=O)O,0.95 ± 0.13,1.19 ± 0.5,1.48 ± 0.23,0.438 ± 0.013,0.934 ± 0.35,1.53 ± 0.15,
Cc1ccc(OCCSc2nc3ccccc3c(=O)[nH]2)cc1C,0.728 ± 0.2,1.11 ± 0.13,1.02 ± 0.13,0.886 ± 0.025,1.03 ± 0.22,1.19 ± 0.24,0.818 (active)
COc1cccc(-c2cc(C(=O)N3CCC(Oc4cc(C)n(C)c(=O)c4)CC3)n(C)n2)c1,1.01 ± 0.11,0.994 ± 0.1,0.983 ± 0.06,0.991 ± 0.059,0.964 ± 0.066,0.938 ± 0.085,1 (active)
CCN(CC)CCOC(=O)c1ccc(N)cc1Cl.Cl,1.06 ± 0.094,0.971 ± 0.048,1.04 ± 0.038,0.957 ± 0.087,1.01 ± 0.089,0.897 ± 0.077,0.999 (active)
Cc1ccc(C2(c3ccc(C)cc3)CC2C(=O)Nc2ccncc2)cc1 (configuration not stated),0.811 ± 0.095,0.865 ± 0.076,0.908 ± 0.033,0.764 ± 0.045,1.04 ± 0.09,1.02 ± 0.074,1 (active)
COc1cc2ncnc(Nc3ccc(F)c(Cl)c3)c2cc1OCCCN1CCOCC1.Cl,0.0798 ± 0.019,0.978 ± 0.06,1.08 ± 0.1,0.193 ± 0.015,0.835 ± 0.1,1.16 ± 0.11,0.592 (inactive)
